# Assay outcomes as filed in PubChem BioAssay.
# A selection: hits, their analogues and other compounds. The true share with any hit is near 5.9%.
# HSF1 activator: increases HSF-1 driven luciferase reporter signal | activation, % at 9 µM | 1.7% of 300,000 active | NIH3T3-HGL HSF-1 luciferase reporter, MG132, 8 h; 100% = twice DMSO control signal | AID 504408;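 active means mean replicate activation of at least 50% with a set share of replicates each reaching 50%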
# GAA850 FXN act: increases GAA850 frataxin promoter reporter activity; HEK293 lucGAA850 FXN promoter luciferase reporter, 24 h; percent of 10 µM SAHA response; activation, % at 6 µM; 0.56% of 360,000 active;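 active means activation above the average of all compounds screened plus 3 SD, cutoff fixed separately per campaign, cut at about 7.5% in these data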
# DAX1 inh: NR0B1 (DAX1) inhibition; P51843; HEK293 Gal4-DAX1 luciferase reporter, luminescence; inhibition, % at 6.75 µM; 0.99% of 340,000 active; AID 504766;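 active means inhibition above the mean over all tested compounds plus 3 SD, cut at about 4.2% in these data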;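 further: inhibition shows as a rise in luminescence from relieved DAX1 repression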
# HSF1 inhib: HSF1 inhibition. activity change, negative = inhibition, % at 7.5 µM (by protocol). NIH3T3-HGL HSE-luciferase, MG132-induced, luminescence 8 h; stronger effect = lower value. 0.77% of 300,000 active;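 active means more than half of replicate wells show activity change below -50%, luminescence cut by over half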;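 further: luciferase reports HSF-1 transcriptional activity via heat shock element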
# HSP90 refold inh: inhibitors of HSP90 luciferase refolding in rabbit reticulocyte lysate; luciferase refolding luminescence, 3 h; inhibition, % at 5.6 µM; AID 1789; 0.91% of 290,000 active;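 active means inhibition above the screen-wide mean plus 3 SD, computed separately per campaign, cut at about 16% in these data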;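 further: inhibitors lower the luminescence because luciferase stays unfolded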
# AHR activator: human AHR activation. P35869. AHR-responsive luciferase reporter cells, luminescence. activation, % at 5 µM. 2.5% of 320,000 active; in the data active means activation above about 47%
# Target sequence (P35869 whole entry, looked up): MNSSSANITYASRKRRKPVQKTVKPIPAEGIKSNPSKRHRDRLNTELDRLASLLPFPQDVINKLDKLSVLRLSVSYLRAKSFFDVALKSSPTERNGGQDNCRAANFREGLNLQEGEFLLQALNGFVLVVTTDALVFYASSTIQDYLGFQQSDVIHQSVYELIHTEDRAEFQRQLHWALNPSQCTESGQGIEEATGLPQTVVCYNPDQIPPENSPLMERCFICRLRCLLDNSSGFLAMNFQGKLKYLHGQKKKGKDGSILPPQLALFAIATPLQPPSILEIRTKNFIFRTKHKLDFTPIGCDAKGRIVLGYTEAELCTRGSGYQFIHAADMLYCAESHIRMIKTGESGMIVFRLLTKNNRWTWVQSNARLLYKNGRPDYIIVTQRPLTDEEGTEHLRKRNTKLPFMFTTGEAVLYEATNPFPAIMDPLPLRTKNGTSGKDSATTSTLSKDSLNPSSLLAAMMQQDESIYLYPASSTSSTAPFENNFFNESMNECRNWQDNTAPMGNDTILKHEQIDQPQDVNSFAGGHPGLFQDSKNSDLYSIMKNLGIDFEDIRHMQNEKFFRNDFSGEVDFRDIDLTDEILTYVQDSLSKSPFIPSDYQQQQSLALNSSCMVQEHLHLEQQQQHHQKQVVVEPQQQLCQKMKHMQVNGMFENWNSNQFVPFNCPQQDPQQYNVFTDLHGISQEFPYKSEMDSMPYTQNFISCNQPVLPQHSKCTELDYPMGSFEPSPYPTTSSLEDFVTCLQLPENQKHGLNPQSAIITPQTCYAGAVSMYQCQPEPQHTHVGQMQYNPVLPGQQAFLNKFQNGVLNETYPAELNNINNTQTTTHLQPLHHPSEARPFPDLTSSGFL
# Hits are given with their value; . = inactive; / = no result given.
SMILES,HSF1 activator,GAA850 FXN act,DAX1 inh,HSF1 inhib,HSP90 refold inh,AHR activator
N/C(Cc1cccc2ccccc12)=N\OC(=O)c1ccccc1F,.,.,.,.,.,/
C/C(O)=C(\N=Nc1cc(C)ccc1O)C(N)=O,.,.,/,.,.,52
CN(C1CCCCC1)S(=O)(=O)c1ccc(S(=O)(=O)N2CCN(CCC#N)CC2)cc1,.,.,5.7,.,.,.
CC(NC(=O)CN1CCN(CC(=O)Nc2ccccc2Cl)CC1)c1ccc(Br)cc1 (stereo unspecified),/,.,.,/,/,.
Cc1ccc2ccc(C(Nc3ccccn3)c3ccccc3)c(O)c2n1 (stereo unspecified),.,.,.,.,.,.
Cc1ccc(S(=O)(=O)N[C@@H](CC(C)C)C(=O)N2CCC(C(=O)N[C@@H](Cc3ccccc3)C(=O)O)CC2)cc1,.,.,6.9,.,.,.
O=C(Nc1ccc(NC(=O)c2cccs2)c(Cl)c1)c1ccco1,.,.,.,.,.,64
COCCCNC(=O)Cn1cnc2sc(C)c(S(=O)(=O)N3CCN(c4ccccc4OC)CC3)c2c1=O,.,.,.,-71.9,.,.
CC(=O)Nc1ccc(S(=O)(=O)NCC(=O)OCC(=O)NC23CC4CC(CC(C4)C2)C3)cc1,.,.,.,.,.,.
CCOC(=O)c1ccc(NC(=O)CCS(=O)(=O)c2ccc(Br)s2)cc1,116.6,.,.,.,.,.
Fc1ccc(/C=N/Nc2nccnc2Cl)cc1,.,.,6.1,.,.,.
CC(OC(=O)CN1C(=O)c2ccccc2C1=O)C(=O)N(C)c1ccccc1 (stereo unspecified),.,.,.,.,/,.
COc1cc(C)ccc1OCCCOc1ccccc1Br,.,.,.,.,.,.
CCCCn1c(N)c(N(CC(C)C)C(=O)c2cccc(S(=O)(=O)N3CCCCC3)c2)c(=O)[nH]c1=O,.,.,.,-71.0,/,.
Cc1ccc(C2(COC(=O)C(C)C)CO2)c(OC(=O)C(C)C)c1 (stereo unspecified),.,.,4.6,.,/,.
CCSc1nnc2nc3[nH]c4c(C)cccc4c3nn12,.,.,/,.,.,54.4
Cc1cnc(NC(=O)CCNC(=O)c2ccccc2Cl)s1,.,.,.,.,.,.
CC1CC(C)CN(C(=O)CCS(=O)(=O)c2ccc3c(c2)NC(=O)CS3)C1 (stereo unspecified),85.0,.,.,.,.,.
Cc1ccc(S(=O)(=O)CCC(=O)Nc2cccc([N+](=O)[O-])c2)cc1,.,.,7.3,.,.,.
COc1cc(C(=O)OCC(=O)N(CC(C)C)C2CCS(=O)(=O)C2)cc(OC)c1C (stereo unspecified),/,.,.,/,/,.
CCc1ccc(C(=O)CSc2nc(C)cc(=O)[nH]2)cc1,.,.,.,.,.,.
CCC(C(=O)Nc1ccc2c(c1)OCCO2)n1nnc2ccccc2c1=O (stereo unspecified),.,.,.,.,.,.
CS(=O)c1nc(-c2ccc(Br)cc2)cc(-c2ccccc2)c1C#N (stereo unspecified),56.4,.,.,.,.,.
CC1CCCCN1C(=O)Nc1ccccc1Cl (stereo unspecified),.,.,5.1,.,.,.
Cc1ccc2nc(SCC(=O)Nc3cccc([N+](=O)[O-])c3)[nH]c2c1,.,.,.,.,.,89
SMILES,HSF1 activator,GAA850 FXN act,DAX1 inh,HSF1 inhib,HSP90 refold inh,AHR activator
CCOC(=O)NN1C(=O)c2ccccc2NC1c1ccc(OC)c(OC)c1 (stereo unspecified),.,.,4.6,.,.,.
COc1cccc(-c2csc(NC(=O)Nc3ccccc3)n2)c1,.,.,.,-60,.,.
O=c1c(-c2ccccc2)c[nH]n1-c1cccc([N+](=O)[O-])c1,.,.,8.3,.,.,.
C/C(=N\NC(=O)c1cccc(N/N=C(\C)c2cc(O)ccc2O)c1)c1cc(O)ccc1O,64,.,.,.,.,.
COCCN1Cc2cccc(C(=O)Nc3cc(OC)ccc3OC)c2C1=O,.,.,.,.,.,48
CCOC(=O)N1CCN(S(=O)(=O)N2CCCC(C(=O)NCc3cc(Br)ccc3OC)C2)CC1 (stereo unspecified),/,.,.,/,/,/
Cc1nc(NC(=O)CC(C)C)sc1-c1csc(Nc2ccc(Cl)cc2Cl)n1,.,.,.,.,.,61
C#CCN1C(=O)S/C(=C/c2cc(C)n(CC)c2C)C1=O,58,.,.,.,.,.
COc1ccccc1NS(=O)(=O)c1cc(NC(=O)CCC(=O)c2cccs2)ccc1Cl,.,.,.,.,.,.
CCOC(=O)CNC(=O)N1CCc2ccc(NC(=O)c3ccccc3OC)cc2C1,.,.,.,.,.,.
CCCC(=O)N1CCN(c2ccc(NC(=O)c3cccs3)cc2)CC1,53,.,.,.,.,.
CSc1ccccc1C(=O)Nc1nc2ccccc2[nH]1,.,.,.,.,.,68.2
CCOc1ccc(N2CC(C(=O)NCCc3c[nH]c4ccc(C)cc34)CC2=O)cc1 (stereo unspecified),.,.,.,-58,.,.
CCNC(=O)NC(=O)CSc1nnc(-c2c[nH]c3ccccc23)o1,.,.,.,.,.,.
NC(=O)Cc1ccc(C(=O)c2ccc(Cl)cc2)s1,.,.,.,-64,.,.
Cc1cccc(NCc2nc3ccccc3n2Cc2ccccc2)c1,.,.,.,.,.,.
COc1ccc(-c2csc(NC3OC(=O)c4c3ccc(OC)c4OC)n2)cc1OC (stereo unspecified),60,.,.,.,.,.
O=C(NC1CCCC1)C(c1ccccc1)N(Cc1cccnc1)C(=O)Cc1cccs1 (stereo unspecified),55,.,.,.,.,.
CCCCOCCCNc1ncnc2c1[nH]c1ccccc12,.,.,.,.,.,.
O=C(O)Cn1cc(/C=C2\SC(=O)N(c3ccccc3)C2=O)c2ccccc21,.,.,.,.,.,.
CCCNC(=O)C1(C)CCCN(Cc2c(F)cccc2F)C1 (stereo unspecified),/,.,/,/,/,/
O=C(O)C1CCN(C(=O)CSc2nc3cc(Cl)ccc3c(=O)n2Cc2ccccc2)CC1,.,.,.,.,.,.
O=C(Nc1c(Cl)cc(Cl)cc1-c1nc2ccccc2s1)c1ccc(Br)o1,.,.,.,.,.,60.5
CC(=O)Nc1ccc(/C=N/Nc2nncc3ccccc23)cc1,.,.,5.0,.,.,/
CC(CN1CC(=O)NC(=O)C1)N1CC(=O)NC(=O)C1 (stereo unspecified),/,.,.,/,/,/
SMILES,HSF1 activator,GAA850 FXN act,DAX1 inh,HSF1 inhib,HSP90 refold inh,AHR activator
O=C(/C=C1\NCC2c3ccccc3CCN2C1=O)c1ccccc1 (stereo unspecified),.,.,.,.,.,62
Cc1cccc(NC(=O)CCc2c(C)nn(-c3ccc(N4CCCCC4)nn3)c2C)c1,63.7,.,.,.,.,.
CC(Oc1ccccc1F)C(=O)NNC(=O)Cc1ccc(S(=O)(=O)N2CCOCC2)s1 (stereo unspecified),/,.,.,/,/,/
C=CCc1cc(Cl)ccc1OCCOCCNCCOC,.,.,.,.,.,.
COc1ccc(N(C)S(=O)(=O)c2ccc(C)cc2)c([N+](=O)[O-])c1,.,.,.,.,.,.
COc1cccc(NC(=O)c2csc3c2CCCC3)c1,.,.,.,.,.,.
CCCC(=O)Oc1ccc(C2NC(=O)c3ccccc3O2)cc1 (stereo unspecified),.,.,.,.,.,56
